# Laboratory results from the supplement of paper PMC3545927.
# The other results are listed elsewhere or left out. The true hit rate is not given.
# Molecular target: furin, P09958
# Assay: furin cleavage Z-score vs untreated control; higher = more cleavage, active = 3.5 or more, inactive = 1 or less, 8 variable residues between constant flanks
# In short: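 Furin-free reactions served as the baseline for the cleavage Z-score, which is the log read count lowess-adjusted and scaled by median absolute deviation. Counts came from released DNA, adapter-tagged by PCR and sequenced. Purified furin had cut 8-mer peptides fused to a cDNA oligonucleotide on magnetic beads during 7.5, 15 or 30 min at 1:10 enzyme:substrate.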
# 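Further: purified furin at 1:10 enzyme:substrate in 50 mM HEPES pH 7.5.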
# Sequence of furin, P09958 (P09958 whole entry): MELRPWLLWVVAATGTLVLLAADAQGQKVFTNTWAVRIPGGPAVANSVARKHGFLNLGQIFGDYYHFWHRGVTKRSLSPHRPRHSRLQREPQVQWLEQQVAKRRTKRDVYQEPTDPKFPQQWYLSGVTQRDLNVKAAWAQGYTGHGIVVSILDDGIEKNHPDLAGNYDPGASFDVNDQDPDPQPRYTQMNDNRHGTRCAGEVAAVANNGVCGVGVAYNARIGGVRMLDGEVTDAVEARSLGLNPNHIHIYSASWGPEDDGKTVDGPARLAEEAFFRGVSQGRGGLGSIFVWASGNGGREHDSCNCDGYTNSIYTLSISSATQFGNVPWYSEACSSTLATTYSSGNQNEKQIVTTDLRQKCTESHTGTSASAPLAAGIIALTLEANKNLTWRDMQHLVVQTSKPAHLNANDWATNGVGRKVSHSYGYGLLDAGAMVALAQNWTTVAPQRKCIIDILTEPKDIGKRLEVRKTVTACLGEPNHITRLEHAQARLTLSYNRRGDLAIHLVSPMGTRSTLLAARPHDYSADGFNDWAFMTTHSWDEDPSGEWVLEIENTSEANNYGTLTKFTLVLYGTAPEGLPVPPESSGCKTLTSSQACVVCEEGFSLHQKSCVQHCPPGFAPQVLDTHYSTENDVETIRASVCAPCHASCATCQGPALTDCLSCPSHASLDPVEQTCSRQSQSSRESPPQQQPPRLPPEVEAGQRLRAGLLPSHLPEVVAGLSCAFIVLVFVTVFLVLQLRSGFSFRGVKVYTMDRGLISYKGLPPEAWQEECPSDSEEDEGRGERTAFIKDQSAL
Sequence,furin cleavage Z-score (7.5 min),furin cleavage Z-score (15 min),furin cleavage Z-score (30 min)
CALHTPGCVPAGNASASA [HC271],-1.15 (inactive),-0.17 (inactive),0.0406 (inactive)
CAWIWFCLLLAGNASASA [HC1656],-0.725 (inactive),-0.337 (inactive),-0.583 (inactive)
CATQRRGRTGAGNASASA [HC903],-0.796 (inactive),-0.169 (inactive),-0.351 (inactive)
CATQSRIRRMAGNASASA [FS-511],5.23 (active),7.4 (active),6.25 (active)
CACWPRHRRVAGNASASA [FS-1314],0.553 (inactive),1.38,2.27
CASQSRIRRMAGNASASA [FS-504],9.85 (active),9.09 (active),8.46 (active)
CAMRAFQRRMAGNASASA [FS-276],-1.44 (inactive),-1.21 (inactive),-0.935 (inactive)
CAKWSRHRRMAGNASASA [FS-175],11.5 (active),12.9 (active),11.2 (active)
CAMRLRIRRMAGNASASA [FS-1601],10.1 (active),8.78 (active),9.1 (active)
CANIEEVALSAGNASASA [HC841],0.342 (inactive),0.83 (inactive),-1.19 (inactive)
CAFYLRRRRRAGNASASA [FS-527],2.84,3.02,3.78 (active)
CAIKKRFQTTAGNASASA [FS-1881],-0.863 (inactive),-1.06 (inactive),-0.368 (inactive)
CAIKKRRRRRAGNASASA [FS-33],7.42 (active),7.44 (active),6.1 (active)
CASMVGNWAKAGNASASA [HC342],1.34,0.0553 (inactive),0.702 (inactive)
CASKPCSAHLAGNASASA [HC2494],1.46,0.933 (inactive),0.45 (inactive)
CAARARLGRQAGNASASA [FS-400],5.77 (active),6.39 (active),5.75 (active)
CAARGRGGRDAGNASASA [FS-978],0.0621 (inactive),-0.261 (inactive),-0.608 (inactive)
CAACPRRARGAGNASASA [FS-1297],-0.34 (inactive),-0.615 (inactive),-0.259 (inactive)
CAARARLPRDAGNASASA [FS-1185],9.09 (active),9.62 (active),6.75 (active)
CATRARLSRPAGNASASA [FS-1098],-0.0765 (inactive),-0.0832 (inactive),-0.467 (inactive)
CASQARLGRIAGNASASA [FS-301],-1.06 (inactive),-0.739 (inactive),-0.311 (inactive)
CAARPRRARQAGNASASA [FS-1585],9.65 (active),12 (active),7.48 (active)
